# EBV LMP1 NFkB = EBV LMP1-driven NF-kappaB luciferase reporter inhibitors, primary screen, cell-based, luminescence, single point | LMP1-induced NF-kappaB luciferase reporter cells | 350,000 compounds, 0.69% hits | inhibition, % at 12.5 µM; in the data active means inhibition above about 41%;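 further: 0% = neutral control wells and 100% = reference inhibitor control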
# EWS-Fli inh = EWS/Fli-driven NR0B1 reporter inhibitors, primary screen, A673 cells, NR0B1 luciferase, luminescence, MLPCN library; inhibition, % at 12.6 µM; AID 651661, 2012; viability-normalised; 350,000 compounds, 0.67% hits;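 active means mean inhibition of at least 50% after viability correction, with every replicate also passing that limit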;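 further: firefly luciferase signal divided by Alamar Blue viability fluorescence both relative to DMSO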
# TWEAK Fn14 block = inhibitors of TWEAK-Fn14 signaling, primary screen, luciferase reporter cells, uHTS; TWEAK-stimulated Fn14 reporter cells, luciferase luminescence, 8 h; inhibition, % at 10 µM; 360,000 compounds, 2% hits; AID 1159606, 2016; in the data active means inhibition above about 50%
# LGR2 inh = inhibitors of bursicon-induced LGR2 CRE-luciferase signal, primary screen, cell-based, HEK293, CRE-luciferase reporter, bursicon stimulation; bursicon-stimulated, 4 h; Drosophila bursicon receptor LGR2 (rickets); AID 720647, 2013; 380,000 compounds, 0.35% hits; inhibition, % at 9.99 µM;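 active means drop in luminescence signal, shown as inhibition above about 50% in the replicate tests, limit read from the data, passing the limit was not always enough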;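 further: agonist challenge used bursicon conditioned medium at about half maximal strength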
# TROY NFkB inh = inhibitors of TROY-driven NF-kB signaling, primary screen, Q293 LMP1-TROYcd cells, NF-kB luciferase, uHTS. AID 1347056, 2019. inhibition, % at 10 µM. Q293 LMP1-TROYcd NF-kB luciferase reporter, 4 h. 360,000 compounds, 0.98% hits;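 active means compounds whose plate-normalised and pattern-corrected inhibition of the luciferase reporter signal at the single screening dose is 50% or more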
# The depositor's hits bear a star; ? = inconclusive; . = not tested or not shown. Shown are actives, neighbours in structure and some others; about 2.6% of the full set was active somewhere.
SMILES,EBV LMP1 NFkB,EWS-Fli inh,TWEAK Fn14 block,LGR2 inh,TROY NFkB inh
COc1ccc2c3c(n(C)c2c1)[C@@H](CO)N(S(C)(=O)=O)CC31CN(C(=O)C2CCCC2)C1,.,-0.4,.,-6.5,.
O=S(=O)(Nc1cc2nc3ccccc3nc2n1Cc1ccccc1)c1ccc(Cl)cc1,3.0,-8.8,96.3*,.,49.3
CCn1c(=O)cc(C(=O)OC)sc1=Nc1ccc(F)c(F)c1,84.1*,13.5,46.1,?,4.9
N#Cc1c(N)n(CCOC(=O)c2cccc(Br)c2)c2nc3ccccc3nc12,0.3,.,11.9,.,69.0*
COc1cc(C2c3cc4c(cc3OC(Nc3ccc(C(=O)O)cc3)C2C)OCO4)cc(OC)c1OC (stereo not drawn),4.1,52.2*,23.9,-8.8,16.4
COc1ccc(OC(=O)N(C)C[C@H]2OCc3ccccc3-c3ccccc3C(=O)N([C@H](C)CO)C[C@@H]2C)cc1,.,-0.7,.,6.8,.
Brc1cccc(-c2nnc(SCc3nc4ccccc4[nH]3)o2)c1,-4.8,.,11.5,.,49.5
CCc1nc2sc3c(c2c(=O)n1N)CC(C)(C)OC3,-2.2,-5.9,-11.8,-17.9,2.8
COc1ccc(C(=O)Nc2ccc3c(c2)C(=O)N(C)[C@@H]2CC[C@@H](CC(=O)NCC4CC4)O[C@@H]2CO3)cc1,.,3.0,.,4.4,.
O=C(Nc1nnc(/C=C/c2ccccc2)s1)c1ccco1,-18.5,-32.0,-11.8,-45.9,-40.4
C[C@H](CO)N1C[C@H](C)[C@H](CN(C)Cc2ccc3c(c2)OCO3)OCc2cn(nn2)CCCC1=O,.,-0.7,.,0.3,.
CCOC(=O)N(C)C[C@H]1OCc2ccccc2-c2c(n(C)c3ccccc23)C(=O)N([C@H](C)CO)C[C@H]1C,.,8.6,.,2.6,.
COc1cc([C@H]2[C@@H]3CCCC[C@]3(O)CCN2CC(=O)Nc2ccc(C)cc2)ccc1O,0.2,.,66.0*,.,7.3
COC1C(C)=C(C)C(=O)N1Cc1ccccc1 (stereo not drawn),4.8,14.7,10.9,5.0,4.0
Cc1cnc(NC(=O)c2sc3ccccc3c2Cl)s1,17.4,72.4*,85.1*,?,49.0
C=CCn1c(=O)/c(=C/c2ccc(Cl)cc2)s/c1=C(\C#N)c1nnc2n1CCCCC2,71.2*,-2.9,32.4,45.8,-0.9
O=C(NC1CCCCC1)C(c1cccnc1)N(C(=O)CCl)c1ccc(F)cc1 (stereo not drawn),75.8*,56.6*,42.0,-0.1,4.9
C[C@@H]1CCCCO[C@H](CN(C)S(C)(=O)=O)[C@@H](C)CN([C@H](C)CO)C(=O)c2cc(NC(=O)c3ccncc3)ccc2O1,.,.,.,-8.8,.
CCOc1ccccc1NC(=O)Cn1c(=O)oc2ccccc21,-4.2,11.7,8.3,-6.9,1.7
Oc1ccc(O)c(Cc2nc3ccccc3s2)c1,-17.9,49.8,35.2,32.1,63.2*
CCC(C)[C@H](NC(=O)NCc1cccnc1)C(=O)OC (stereo partly drawn),51.7*,19.8,2.0,-2.0,7.8
Cc1ccc2c(c1)[C@H]1[C@H](CO2)[C@H](c2ccccc2)[C@]2(C)C(=O)Nc3cc(F)ccc3C(=O)N12,17.2,61.1*,19.1,1.8,17.9
Cc1sc2ncnc(Sc3nnnn3-c3ccccc3)c2c1C,2.2,.,101.4*,66.0*,66.5*
C[C@H](NC(=O)c1nc[nH]c1C(=O)NCc1ccc(CNC(=O)OC(C)(C)C)cc1)C(=O)OCc1ccccc1,5.0,-8.2,-0.6,7.3,57.0*
O=C(Nc1ccccc1)c1cc(C2CCCN(C(=O)C/C=C/c3ccccc3)C2)on1 (stereo not drawn),.,-14.8,7.0,-40.2,7.4
SMILES,EBV LMP1 NFkB,EWS-Fli inh,TWEAK Fn14 block,LGR2 inh,TROY NFkB inh
Cc1cc(C)c2oc(C(=O)Nc3ccc(S(=O)(=O)Nc4nccs4)cc3)cc(=O)c2c1,-4.1,-8.3,73.1*,-13.8,0.6
CO[C@H]1CN(C)C(=O)c2cc(NC(=O)C3CCC3)ccc2OC[C@@H](C)N(CC2CCCCC2)C[C@@H]1C,.,16.5,.,19.6,.
COCC(=O)N(C[C@H]1N[C@H](CO)[C@H]1c1ccc(-c2cccnc2)cc1)C(C)C,.,-8.7,.,8.8,.
Cc1cc(C2=NNC(=NC3CC3)SC2)c(C)n1-c1ccccc1F,77.9*,93.7*,103.8*,94.7*,89.2*
Cc1noc(C)c1NC(=O)N[C@H]1C=C[C@H](CC(=O)Nc2ccccc2)O[C@@H]1CO,.,1.3,.,-0.6,.
Cc1cc(Br)ccc1NC(=O)CNC(=O)CSc1ncccn1,-5.8,-2.4,8.7,7.8,6.0
Cc1ccc(S(=O)(=O)Nc2ccc3c(c2)CC(=O)N([C@@H](C)CO)C[C@@H](C)[C@H](CN(C)S(C)(=O)=O)O3)cc1,.,-5.0,.,3.8,.
COc1ccccc1-c1ccc2c(c1)C(C)(Cc1ccc(Cl)cc1)C(=O)N2 (stereo not drawn),.,-28.3,-0.2,.,-8.6
O=C(NC1C(=O)NNC1c1ccccc1)c1ccccc1 (stereo not drawn),44.2*,.,-37.4,.,-52.1
CC(=O)O[C@@H]1[C@H]2[C@@H](C[C@@H](C)[C@@H]3C=CC(=O)[C@@]13C)OC(=O)[C@@H]2C,4.7,-5.8,9.1,4.6,-7.9
CCCCC1Cc2[nH]c(=S)[nH]c(=O)c2C(c2ccc3ccccc3c2)O1 (stereo not drawn),.,5.0,-10.0,-10.8,2.0
COc1ccc2c3c(n(C)c2c1)[C@H](CO)N(CC1CCCC1)CC31CCN(C(C)=O)CC1,.,-1.7,.,-22.1,.
CC(C)Oc1ccc(CNC(=O)CC(c2ccccc2)c2cc(Cl)ccc2O)cc1 (stereo not drawn),-2.0,.,47.3,?,56.2*
O=C(c1cc2ccccc2o1)N1CCN(S(=O)(=O)/C=C/c2ccccc2)CC1,6.0,2.9,29.0,-7.0,-8.6
Cc1c(C)c2ccc(OCC(=O)Nc3nccs3)cc2oc1=O,9.4,.,90.5*,55.5*,47.6
CS(=O)(=O)Nc1ccc2c(c1)[C@H]1C[C@H](CC(=O)NCCN3CCCCC3)O[C@H](CO)[C@H]1O2,.,-9.5,.,-19.1,.
COc1cc(/C=C2\SC(=Nc3ccccc3)N(CCc3c[nH]c4ccccc34)C2=O)ccc1OC(C)C(=O)O (stereo not drawn),-3.1,.,45.2,12.0,58.8*
CC(=O)c1cccc(NC(=S)Nc2cccc3ccccc23)c1,-13.2,-7.6,36.8,-46.4,56.8*
O=C(O)c1ccc(N/N=C/c2ccc(-c3ccccc3)cc2)cc1,-104.4,-49.2,8.9,-5.1,-45.4
COCC#Cc1ccc2c(c1)O[C@H](CN(C)S(=O)(=O)c1ccc(C)cc1)[C@@H](C)CN([C@H](C)CO)S2(=O)=O,.,34.7,.,-1.1,.
CN(C)S(=O)(=O)Oc1ccc(C(=O)Nc2cccc(C(F)(F)F)c2)cc1,-14.0,6.6,53.7*,-4.5,15.1
COc1ccc(NC(=O)Nc2ccc3c(c2)C(=O)N([C@H](C)CO)C[C@H](C)[C@@H](CN(C)Cc2ccc(Oc4ccccc4)cc2)O3)cc1,.,-0.8,.,-6.2,.
CC(C)c1ccc(OCC(=O)NNC(=O)c2cnccn2)cc1,54.9*,5.4,-5.5,-2.2,-14.8
Cc1nn(-c2ccccc2)c(N2CCCC2)c1/C=N/NC(=S)Nc1ccccc1F,-4.3,11.7,25.6,-39.1,64.5*
O=C(C1CCCC1)N1CC(=O)N2[C@@H](CO)[C@H](c3ccc(C#CCc4ccccc4)cc3)[C@@H]2C1,.,-1.3,.,22.8,.
CC1(Cc2ccc(Cl)cc2)C(=O)Nc2ccc(-c3cccnc3)cc21 (stereo not drawn),.,-4.8,83.6*,19.2,53.4*
O=C(Nc1ccc(-c2nc3ccccc3s2)cc1)C1=COCCO1,72.0*,.,91.5*,95.0*,77.4*
COc1ccc2[nH]c(C)c(CCN3C(=O)C4CC=CCC4C3=O)c2c1 (stereo not drawn),1.0,-17.9,4.8,2.2,6.6

# Bioassay records (PubChem BioAssay)
